# Screening results (PubChem)
# Mtb hypoxia inh: reduces hypoxia-regulated biosensor signal in M. tuberculosis; fluorescence inhibition, % (concentration not given with the values); actives 0.1% (n = 300,000); M. tuberculosis hypoxia-regulated fluorescent reporter, fluorescence; AID 1159583; in the data active means fluorescence inhibition mostly above about 23%, no sharp cut-off; inactive means mostly below about 17%
# BioA inh: BioA (M. tuberculosis) enzyme inhibition | actives 0.096% (n = 360,000) | inhibition, % at 9.99 µM | purified M. tuberculosis BioA enzyme, plate reader; in the data active means inhibition above about 40%
# FBA Mtb inh: Mtb fructose-bisphosphate aldolase inhibition. purified M. tuberculosis FBA, fluorescence read-out. inhibition, % at 1 µM. actives 2.3% (n = 360,000). AID 588726; in the data active means inhibition above about 27%;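 further: 0% = vehicle and 100% = reference inhibitor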
# Target sequence (P9WQA3 whole entry, looked up): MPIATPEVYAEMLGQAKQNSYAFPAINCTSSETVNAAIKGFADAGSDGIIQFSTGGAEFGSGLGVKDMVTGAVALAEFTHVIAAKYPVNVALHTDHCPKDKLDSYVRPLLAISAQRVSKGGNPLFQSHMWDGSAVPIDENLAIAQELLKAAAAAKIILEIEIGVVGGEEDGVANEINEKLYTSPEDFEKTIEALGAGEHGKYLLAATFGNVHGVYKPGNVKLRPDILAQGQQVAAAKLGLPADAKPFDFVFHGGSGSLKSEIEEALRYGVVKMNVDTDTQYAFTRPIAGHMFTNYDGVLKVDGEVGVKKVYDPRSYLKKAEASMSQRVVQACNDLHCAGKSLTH
# FadD28 FP inh: blocks FadD28 binding to the bisubstrate probe; fluorescence polarization; inhibition, % at 12.5 µM; actives 0.22% (n = 360,000); AID 588549; in the data active means inhibition above about 8.5%, passing the limit was not always enough
# GDH-TPI inh: GDH-TPI coupled enzyme inhibition counter-screen; GDH-TPI coupled enzyme counterscreen, NADH absorbance; actives 1.2% (n = 360,000); inhibition, % at 4.8 µM; in the data active means inhibition above about 30%;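 further: 0% = DMSO wells and 100% = wells lacking the enzyme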
# Active calls of the source: *; nt = no result shown; + = active, no number. Rows were chosen to be rich in hits. Some 2.9% of all compounds tested hit in one or more screens of this group.
SMILES,Mtb hypoxia inh,BioA inh,FBA Mtb inh,FadD28 FP inh,GDH-TPI inh
CCC(=O)N(C)C[C@@H]1Oc2cc(-c3cncnc3)ccc2S(=O)(=O)N([C@H](C)CO)C[C@H]1C,nt,1,nt,nt,nt
COc1ccc(Cn2c(O)c(/C=N/NC(=O)c3ccccc3)c(=O)[nH]c2=O)cc1,0,-3,4,-7,35*
CO[C@H]1CN(C)C(=O)c2cc(NC(=O)c3ccccc3F)ccc2OC[C@@H](C)N(C(=O)c2ccccc2F)C[C@@H]1C,nt,3,nt,nt,nt
O=C(CSc1nnc(CNC(=O)c2c(F)cccc2Cl)o1)Nc1ccc2c(c1)OCO2,-3,-3,95*,0,-3
COc1ccc(C2CC(c3cccc(Cl)c3)=NN2c2ccc(S(N)(=O)=O)cc2)cc1 (stereo not given),1,1,141*,0,19
C[C@H]1CCCCO[C@H](CN(C)C(=O)Nc2ccc(F)cc2)[C@@H](C)CN([C@@H](C)CO)C(=O)c2cc(NS(C)(=O)=O)ccc2O1,nt,-1,nt,nt,nt
Cc1cccn2c(=O)c(C(=O)NC3CCCCC3)c(O)nc12,1,3,2,0,3
C[C@H](CO)N1C[C@H](C)[C@@H](CN(C)Cc2ccc3c(c2)OCO3)OCCCC[C@H](C)Oc2ccc(NC(=O)c3ccncc3)cc2C1=O,nt,2,nt,nt,nt
N#Cc1c(C(F)(F)F)cc(-c2cccc(Cl)c2)[nH]c1=O,3,1,156*,-13,3
Cc1ccc(C(=O)ON=C2CCSc3ccc(C)cc32)cc1,3,nt,nt,nt,nt
COc1ccc(C2CC(=O)C3=C(C2)Nc2ccccc2NC3c2coc3ccccc3c2=O)cc1OC (stereo not given),-3,nt,2,0,40*
CC(C)CC(N)c1csc(Nc2ccc(C(=O)NCCCO)cn2)n1 (stereo not given),nt,-6,2,-2,34*
Cc1[nH]c2ccccc2c1/C=N\NC(=O)c1ccco1,nt,0,-3,-1,57*
CC1(C)CC(N2CCN(c3ccccc3)CC2)=CC(=[N+]2CCCC2)C1,2,7,-6,-4,45*
Cc1c(C)c2cc(Cl)c(O)c(CN(C)C)c2oc1=O,-7,-3,+,-2,15
CCCCCc1nc2c(=O)n(C)c3ccccc3c2o1,-9,3,-5,-3,3
O=C(CCN1C(=O)S/C(=C\c2ccc(F)cc2)C1=O)Nc1ccc(C(=O)O)c(O)c1,nt,2,6,-2,43*
COc1ccc(/C=N/NC(=O)c2cc(-c3cccn3C)n[nH]2)cc1OC,nt,nt,-1,-3,30
COc1ccc(C2Nc3ccccc3C(=O)N2NC(=O)c2ccccc2)cc1OC (stereo not given),6,2,7,0,2
CCOC(=O)c1sc(=S)n(-c2ccccc2Cl)c1C,-4,1,3,-2,39*
COc1ccc(C2C3=C(CCCC3=O)N(CC(=O)O)C3=C2C(=O)CCC3)cc1Cl,-1,-1,178*,-1,0
O=C(CN1CCOCC1)NCC[C@@H]1CC[C@H](NC(=O)c2ccccc2F)[C@@H](CO)O1,nt,7,nt,nt,nt
CCOP(=O)(OCC)c1nc(-c2ccccc2)oc1N1CCCCC1,-7,-3,+,-2,1
Cn1c2ccccc2c2cc(/C=N/NC(=O)c3ccc(N)cc3)ccc21,nt,-1,15,-2,36*
Cc1c(N/N=C(\C#N)C(=O)c2ccc(Cl)cc2)c(=O)n(-c2ccccc2)n1C,16,nt,-14,1,23
SMILES,Mtb hypoxia inh,BioA inh,FBA Mtb inh,FadD28 FP inh,GDH-TPI inh
COc1ccc(C(=O)/C=C/c2ccc3c(c2)OCCO3)cc1,-2,1,2,0,36*
C[C@@H]1CN([C@H](C)CO)C(=O)c2cccc(NS(=O)(=O)c3ccccc3)c2O[C@@H]1CN(C)S(=O)(=O)c1ccccc1,nt,1,nt,nt,nt
COc1ccc(OC)c(NC(=O)CSc2ncnc3sc(C)cc23)c1,nt,0,0,14*,9
CCCN(CC(=O)Nc1ccccc1C)C(=O)/C=C/c1ccc(OCC)c(OC)c1,6,0,13,-2,34*
COc1cccc(-c2ccc3c(c2)O[C@H](CN(C)Cc2cccnc2)[C@H](C)CN([C@H](C)CO)S3(=O)=O)c1,nt,-1,nt,nt,nt
Cn1c2ccccc2c2nnc(SCC(N)=O)nc21,15,2,-1,-2,14
C#CCOCCOCCOCCNc1nc(N2CCN(C(=O)CCCCCCCCCCNC(=O)[C@@H](CCSC)n3cc(CCO)nn3)CC2)nc(N2CCN(C(=O)CCCCCCCCCCNC(=O)[C@H](CCCN=C(N)N)n3cc(C[C@@H](C)CC)nn3)CC2)n1,nt,-1,1,11*,10
CCN(CC)CCCNc1oc(/C=C/c2ccccc2)nc1C#N,0,-1,+,0,28
COC(=O)c1ccc(NC2=CC(=O)CC(C)(C)C2)cc1,16,-1,4,-4,44*
O=c1c(-c2nc3ccccc3s2)cccn1Cc1ccccc1,16,-1,194*,1,21
COCC(=O)N1CCCC(C(=O)c2ccc3c4c(cccc24)CC3)C1 (stereo not given),-3,1,27,-1,39*
Cn1c(N2CCOCC2)nc(-c2ccccc2)c1-c1ccccc1,5,1,103*,0,2
CSc1nc(NCC(C)O)c2c3c(sc2n1)CN(C)CC3 (stereo not given),nt,12,113*,-2,8
Cc1c(Cc2ccccc2)c(=O)oc2cc(OCc3ccc(C(=O)O)cc3)ccc12,12,nt,17,-2,10
CC(C)(O)CCC(O)[C@](C)(O)C1CC[C@@]2(O)C3=CC(=O)C4CC(O)C(O)C[C@]4(C)C3CC[C@]12C (stereo not given in full),4,nt,nt,nt,nt
CO[C@@H]1CN(C)C(=O)c2ccc(NC(=O)c3cc(C)on3)cc2OC[C@@H](C)NC[C@@H]1C,nt,-2,nt,nt,nt
Cc1ccc(CNC(=O)c2ccccc2NS(=O)(=O)c2ccc(Cl)nc2)cc1,2,0,2,-2,3
CCCCc1cc(=O)oc2c3c(cc(OCC(=O)NCCCO)c12)OC(C)(C)CC3,3,2,+,-2,10
O=C(CN1C(=O)/C(=C/c2ccco2)SC1=S)Nc1ccc(O)c(C(=O)O)c1,4,1,5,36*,12
O=c1[nH]c(=S)n(-c2cccc(Cl)c2)c(O)c1/C=N/N1CCOCC1,6,2,-4,0,35*
O=C(COC(=O)c1ccc(O)cc1O)Nc1cccc2ccccc12,19,-1,-2,12*,2
C[C@@H]1CCCCO[C@H](CN(C)S(=O)(=O)c2ccccc2)[C@H](C)CN([C@@H](C)CO)C(=O)c2cc(NS(=O)(=O)c3ccc(Cl)cc3)ccc2O1,nt,0,nt,nt,nt
N#CCSc1nc2cc(C(=O)N3CCC(C(N)=O)CC3)ccc2c2nc3ccccc3n12,-7,2,1,-3,32*
CCOc1ccc(/C=C/C(=O)N(CC)CC(=O)Nc2c(F)cccc2F)cc1OC,nt,0,10,-3,32*
[N-]=[N+]=NCC(Cc1ccccc1)N1CCC(OCc2ccccc2)CCC1=O (stereo not given),-7,nt,nt,nt,nt
SMILES,Mtb hypoxia inh,BioA inh,FBA Mtb inh,FadD28 FP inh,GDH-TPI inh
Cn1c2ccc(Br)cc2c2nnc(SCC(=O)O)nc21,9,-1,-1,-2,31*
COc1ccc2c(C#CCCO)c(-c3ccc(S(C)(=O)=O)cc3)sc2c1,6,0,+,-2,29
CCOC(=O)c1cc(-c2ccccc2)nc2nc(N(CC)CC)sc12,-2,nt,65*,-1,10
COc1ccc(/C=N/Nc2nnc(-c3ccccc3)c(=O)[nH]2)cc1,nt,0,-4,-1,35*
COc1ccc(S(=O)(=O)Nc2ccc3c(c2)C(=O)N([C@@H](C)CO)C[C@@H](C)[C@@H](CN(C)CC2CCCCC2)OCCCC[C@H](C)O3)cc1,nt,0,nt,nt,nt
COc1cccc(NC(=O)N[C@@H]2C=C[C@@H](CC(=O)NCc3ccccn3)O[C@H]2CO)c1,nt,2,nt,nt,nt
C[C@H](O)C#Cc1cnc2c(c1)C(=O)N([C@@H](C)CO)C[C@H](C)[C@H](CN(C)Cc1ccc(-c3ccccc3)cc1)O2,nt,-3,nt,nt,nt
